Experimental data reported in PubChem BioAssay.
Results filed as inconclusive are left out. Active and inactive are the calls of the source.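 Rule for the calls, unless noted: active = percent response above a set limit, the screen-wide mean plus 3 SD (cut at about 130% in these data); inactive = the rest.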

What was measured:
[1] = yeast TOR pathway RPL19A-GFP modulators, primary screen, cell-based, S. cerevisiae, multiplex flow cytometry (AID 1862; in the data active = percent of DMSO control GFP below about 86%;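 note: lower values mimic rapamycin by blocking the RPL19A rise seen in DMSO cells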); conditions: S. cerevisiae RPL19A-GFP strain, flow cytometry fluorescence, 3 h; at 10 µM; stronger effect = lower value
[2] = modulators of MEP2-GFP levels in yeast, primary screen, S. cerevisiae, multiplex flow cytometry (AID 1867;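 active = GFP response, as percent of the DMSO control, above the screen-wide mean plus 3 SD, about 139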;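 note: median GFP channel fluorescence of barcode-gated MEP2-GFP cells measured by flow cytometry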); conditions: S. cerevisiae MEP2-GFP strain, 3 h, at 10 µM, stronger effect = higher value, 100% means same as DMSO wells
[3] = modulators of CIT2-GFP expression in yeast, primary screen, S. cerevisiae, GFP fusion, multiplex flow cytometry (AID 1870); conditions: 3 h, at 10 µM, stronger effect = higher value;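 note: barcoded CIT2-GFP strain pooled with four other GFP strains with rapamycin as positive control; median GFP fluorescence per well over plate mean of DMSO wells so 100% = DMSO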
[4] = modulators of LAP4-GFP expression in yeast, primary screen, S. cerevisiae, multiplex flow cytometry (AID 1873;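 active = GFP signal, as percent of the solvent control, above the screen mean plus 3 SD, about 149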); conditions: 3 h, at 10 µM, stronger effect = higher value
[5] = modulators of AGP1-GFP expression in yeast TOR pathway, primary screen, cell-based, multiplex flow cytometry, S. cerevisiae (AID 1887;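 active = GFP signal above the screen-wide mean plus 3 SD, that is over about 124.5% of the solvent control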;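 note: AGP1-GFP fusion strain of S. cerevisiae within a five-strain barcoded multiplex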); conditions: 3 h, at 10 µM, stronger effect = higher value
[6] = inhibitors of CD8+ T cell-vesicle binding, pilot screen, LFA-1/ICAM-1 modulator project, MLPCN validation set, flow cytometry (AID 2523;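 active = response below a set limit, under 55% cells CD8-positive and vesicle-bound, and CD8 cells' 90th-percentile brightness under 279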;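 for vesicle binding response: mean PE anti-B7-1 fluorescence of CD8+ cells relative to row control; 100% = QL9-loaded vesicles with DMSO vehicle in the same plate row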); conditions: 2C mouse CD8+ T cells, at 7 µM, stronger effect = lower value; double positive events: measured here: CD8+/vesicle+ event percentage
[7] = biological target: Integrin beta-1 (Homo sapiens) + Integrin alpha-4 (Homo sapiens) (UniProt P13612+P05556); experiment: inhibition of HUTS-21 binding to VLA-4, pilot screen, VLA-4 allosteric modulator project, U937 cells, HUTS-21 mAb, flow cytometry, validation set (AID 2674;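 active = inhibition above 50%, about 3 SD of the validation set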;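 note: antibody binding induced by the VLA-4 ligand LDV present at three times its Kd; 0% = LDV ligand with antibody and no compound and 100% = antibody without LDV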); conditions: HUTS-21 LIBS mAb binding, at 6.7 µM, stronger effect = higher value, binding induced by LDV ligand
[8] = superoxide lowering in aged yeast cells, pilot screen, validation compound set (AID 2706;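 active = superoxide response below 65% of plate, a cut near 3 SD across the whole screen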;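 note: yeast exposed to compound for one week at 30 degrees C before staining; 100% = mean of all compound wells on the same plate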); conditions: S. cerevisiae aging, superoxide DHE fluorescence; at 10 µM, stronger effect = lower value
[9] = biological target: Beta-adrenergic receptor kinase 1 (Homo sapiens) (UniProt P25098); experiment: GRK2 binders displacing RNA aptamer, biochemical, validation, human GRK2, bead flow cytometry (AID 488806;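 active = aptamer binding inhibition above 30%, about 3 SD of noise from non-fluorescent compounds; inactive = inhibition at or below 30%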); conditions: bead-bound GRK2, FAM-aptamer displacement, at 10 µM, stronger effect = higher value
[10] = biological target: AP-2 complex subunit beta (Homo sapiens) (UniProt P63010); experiment: inhibitors of arrestin peptide binding to AP2, pilot screen, biochemical, validation set, GST-AP2 beads, flow cytometry (AID 504541;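 active = inhibition above 54%, about 3 SD of non-fluorescent compounds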;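 note: AP2 carries R879A mutation and is captured from E. coli lysate; bead-bound FITC arrestin peptide fluorescence measuring arrestin peptide binding to AP2; 0% = DMSO wells and 100% = excess unlabeled arrestin peptide control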); conditions: FITC arrestin peptide, at 10 µM, stronger effect = higher value, AP2 beta2 appendage fragment, R879A mutant
[11] = yeast V-ATPase proton transport modulators, S. cerevisiae, pHLuorin, HTS validation (AID 504600; in the data active = response above about 15%;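 note: plate controls were DMSO for no effect and reference compound for full effect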); conditions: S. cerevisiae pHLuorin cytosolic pH, at 10 µM, stronger effect = higher value
[12] = system: anti-desmoglein-3 scFv antibody binding to human DSG3; experiment: inhibitors of anti-DSG3 scFv binding to DSG3, pilot screen, biochemical, validation compound set, bead-based, flow cytometry (AID 588368;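 active = binding below the plate cutoff, the plate median minus 3 SD, with a reading above zero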;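 note: signal is the median channel fluorescence of bead-bound GFP antibody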); conditions: Protein G beads, DSG3-Fc, scFv-GFP binding, at 10 µM, stronger effect = lower value
[13] = inhibitors of fungal efflux pumps CDR1, CDR2, MDR1, pilot screen, validation compound set, multiplex, phenotypic (AID 588506;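 active = efflux inhibition above 0.42, the validation set average plus 4 SD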;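 note: Nile Red retained in cells so higher fluorescence means more efflux inhibition; 0 = negative control wells and 1 = enniatin B 25 µM full block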); conditions: S. cerevisiae pump-expressing triplex, Nile Red efflux flow cytometry; at 10 µM; stronger effect = higher value; the pumps come from Candida albicans
[14] = biological target: ATP-binding cassette sub-family B member 6 (Homo sapiens) (UniProt Q9NP58); experiment: ABCB6 transporter inhibitors, pilot screen, K562-ABCB6 cells, flow cytometry, validation set (AID 588550;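 active = inhibition above the screen-wide mean plus 3 SD, about 51%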;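 note: 0% = DMSO wells and 100% = benzethonium chloride 70 µM positive control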); conditions: K562-ABCB6 porphyrin accumulation, 1 h, at 10 µM, stronger effect = higher value
[15] = promoters of myeloid differentiation in arrested cells, primary screen, cell-based, GFP/MAC1 double positive, flow cytometry, validation set (AID 588685;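 active = differentiation response of at least 50%, scaled between solvent and reference control, from cells with both markers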;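 note: compound exposure lasts four days before antibody staining and flow analysis; 0% = DMSO wells and 100% = 5 µM fulvestrant positive control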); conditions: ER-HoxA9 marrow cells, stronger effect = higher value, normalized: vehicle 0, fulvestrant 100

Sequence of Beta-adrenergic receptor kinase 1 (Homo sapiens) (P25098 whole entry, looked up): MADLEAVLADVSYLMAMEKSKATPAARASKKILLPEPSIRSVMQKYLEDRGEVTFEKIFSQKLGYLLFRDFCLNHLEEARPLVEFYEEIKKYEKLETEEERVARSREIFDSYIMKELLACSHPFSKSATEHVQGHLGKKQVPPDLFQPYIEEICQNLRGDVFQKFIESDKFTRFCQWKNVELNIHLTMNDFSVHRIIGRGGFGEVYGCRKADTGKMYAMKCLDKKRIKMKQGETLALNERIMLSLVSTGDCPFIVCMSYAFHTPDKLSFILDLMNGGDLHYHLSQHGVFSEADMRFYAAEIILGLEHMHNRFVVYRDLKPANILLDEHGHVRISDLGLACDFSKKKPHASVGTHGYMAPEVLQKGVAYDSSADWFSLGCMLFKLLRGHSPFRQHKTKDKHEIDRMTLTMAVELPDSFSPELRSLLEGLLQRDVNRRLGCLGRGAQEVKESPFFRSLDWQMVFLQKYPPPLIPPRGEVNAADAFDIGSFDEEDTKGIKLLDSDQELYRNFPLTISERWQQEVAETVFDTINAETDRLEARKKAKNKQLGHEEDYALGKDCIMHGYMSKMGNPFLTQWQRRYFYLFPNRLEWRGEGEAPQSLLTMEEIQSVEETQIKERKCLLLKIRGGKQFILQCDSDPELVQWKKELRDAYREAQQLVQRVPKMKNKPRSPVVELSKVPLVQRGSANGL
Sequence of ATP-binding cassette sub-family B member 6 (Homo sapiens) (Q9NP58 whole entry, looked up): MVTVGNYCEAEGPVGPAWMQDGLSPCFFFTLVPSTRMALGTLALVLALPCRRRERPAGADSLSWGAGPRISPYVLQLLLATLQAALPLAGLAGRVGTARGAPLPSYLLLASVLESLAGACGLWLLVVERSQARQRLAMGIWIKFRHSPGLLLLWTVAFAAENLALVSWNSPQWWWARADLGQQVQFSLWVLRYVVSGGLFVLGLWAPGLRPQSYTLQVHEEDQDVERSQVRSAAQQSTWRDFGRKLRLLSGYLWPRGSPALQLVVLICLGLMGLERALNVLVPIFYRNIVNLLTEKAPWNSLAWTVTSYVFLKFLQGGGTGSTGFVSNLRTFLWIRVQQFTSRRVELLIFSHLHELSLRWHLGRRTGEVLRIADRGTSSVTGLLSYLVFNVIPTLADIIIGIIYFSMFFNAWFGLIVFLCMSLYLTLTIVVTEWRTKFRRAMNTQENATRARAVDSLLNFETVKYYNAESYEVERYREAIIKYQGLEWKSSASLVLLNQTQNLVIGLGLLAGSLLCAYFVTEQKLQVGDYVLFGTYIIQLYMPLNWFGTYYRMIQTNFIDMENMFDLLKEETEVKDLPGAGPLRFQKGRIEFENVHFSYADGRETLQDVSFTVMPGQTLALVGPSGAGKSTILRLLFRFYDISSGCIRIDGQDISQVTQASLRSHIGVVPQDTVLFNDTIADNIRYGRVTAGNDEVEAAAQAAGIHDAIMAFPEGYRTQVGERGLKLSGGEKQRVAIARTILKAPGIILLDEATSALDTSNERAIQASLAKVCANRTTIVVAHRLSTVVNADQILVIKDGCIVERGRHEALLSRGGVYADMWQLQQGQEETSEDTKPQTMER
Sequence of Integrin beta-1 (Homo sapiens) + Integrin alpha-4 (Homo sapiens) (P05556 whole entry, looked up): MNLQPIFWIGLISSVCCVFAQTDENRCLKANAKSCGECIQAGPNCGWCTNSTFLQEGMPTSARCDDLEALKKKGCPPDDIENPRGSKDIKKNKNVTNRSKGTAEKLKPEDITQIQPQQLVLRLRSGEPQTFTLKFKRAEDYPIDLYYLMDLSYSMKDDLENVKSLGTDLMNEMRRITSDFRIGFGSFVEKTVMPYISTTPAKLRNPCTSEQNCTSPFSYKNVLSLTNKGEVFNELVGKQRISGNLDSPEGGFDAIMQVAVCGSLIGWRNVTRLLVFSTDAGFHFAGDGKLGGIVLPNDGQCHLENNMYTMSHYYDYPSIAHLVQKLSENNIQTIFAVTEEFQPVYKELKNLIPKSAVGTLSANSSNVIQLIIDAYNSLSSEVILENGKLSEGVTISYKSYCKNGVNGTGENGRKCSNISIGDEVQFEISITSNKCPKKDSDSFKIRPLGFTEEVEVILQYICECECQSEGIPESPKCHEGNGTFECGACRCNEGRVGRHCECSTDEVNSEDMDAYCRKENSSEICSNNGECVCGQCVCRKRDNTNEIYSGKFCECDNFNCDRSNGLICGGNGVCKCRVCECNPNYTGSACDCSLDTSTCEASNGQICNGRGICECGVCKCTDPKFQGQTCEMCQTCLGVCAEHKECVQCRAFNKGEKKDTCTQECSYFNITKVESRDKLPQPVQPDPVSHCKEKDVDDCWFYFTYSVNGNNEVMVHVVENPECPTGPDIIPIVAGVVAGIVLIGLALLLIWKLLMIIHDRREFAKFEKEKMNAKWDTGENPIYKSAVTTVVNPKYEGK
Sequence of Integrin beta-1 (Homo sapiens) + Integrin alpha-4 (Homo sapiens) (P13612 whole entry, looked up): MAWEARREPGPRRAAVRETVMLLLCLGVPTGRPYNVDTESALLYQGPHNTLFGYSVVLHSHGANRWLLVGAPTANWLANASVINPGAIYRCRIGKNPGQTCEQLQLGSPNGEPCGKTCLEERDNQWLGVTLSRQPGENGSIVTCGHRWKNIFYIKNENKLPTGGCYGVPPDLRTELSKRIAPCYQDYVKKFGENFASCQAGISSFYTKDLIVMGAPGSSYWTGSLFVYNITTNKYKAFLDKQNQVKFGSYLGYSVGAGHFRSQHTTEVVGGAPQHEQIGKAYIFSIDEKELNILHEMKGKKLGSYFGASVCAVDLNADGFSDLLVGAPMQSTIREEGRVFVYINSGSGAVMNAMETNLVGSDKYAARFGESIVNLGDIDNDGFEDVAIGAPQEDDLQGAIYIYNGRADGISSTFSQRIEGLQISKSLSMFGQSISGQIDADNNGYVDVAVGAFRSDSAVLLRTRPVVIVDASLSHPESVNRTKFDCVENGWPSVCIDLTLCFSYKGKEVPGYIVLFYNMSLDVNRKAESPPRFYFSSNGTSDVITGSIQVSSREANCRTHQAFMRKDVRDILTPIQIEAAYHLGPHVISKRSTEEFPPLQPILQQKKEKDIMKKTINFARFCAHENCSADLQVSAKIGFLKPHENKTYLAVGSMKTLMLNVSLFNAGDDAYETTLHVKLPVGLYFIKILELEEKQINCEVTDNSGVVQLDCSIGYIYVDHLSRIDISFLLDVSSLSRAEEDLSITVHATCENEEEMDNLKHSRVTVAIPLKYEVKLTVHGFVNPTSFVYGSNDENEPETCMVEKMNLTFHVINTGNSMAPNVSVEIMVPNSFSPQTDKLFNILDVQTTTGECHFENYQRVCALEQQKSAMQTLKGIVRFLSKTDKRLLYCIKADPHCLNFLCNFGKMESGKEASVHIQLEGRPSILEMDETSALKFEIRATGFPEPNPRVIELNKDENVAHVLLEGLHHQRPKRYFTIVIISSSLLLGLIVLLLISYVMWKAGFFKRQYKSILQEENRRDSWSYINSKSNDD
Sequence of AP-2 complex subunit beta (Homo sapiens) (P63010 whole entry, looked up, the tested form may be a part, one chain of several): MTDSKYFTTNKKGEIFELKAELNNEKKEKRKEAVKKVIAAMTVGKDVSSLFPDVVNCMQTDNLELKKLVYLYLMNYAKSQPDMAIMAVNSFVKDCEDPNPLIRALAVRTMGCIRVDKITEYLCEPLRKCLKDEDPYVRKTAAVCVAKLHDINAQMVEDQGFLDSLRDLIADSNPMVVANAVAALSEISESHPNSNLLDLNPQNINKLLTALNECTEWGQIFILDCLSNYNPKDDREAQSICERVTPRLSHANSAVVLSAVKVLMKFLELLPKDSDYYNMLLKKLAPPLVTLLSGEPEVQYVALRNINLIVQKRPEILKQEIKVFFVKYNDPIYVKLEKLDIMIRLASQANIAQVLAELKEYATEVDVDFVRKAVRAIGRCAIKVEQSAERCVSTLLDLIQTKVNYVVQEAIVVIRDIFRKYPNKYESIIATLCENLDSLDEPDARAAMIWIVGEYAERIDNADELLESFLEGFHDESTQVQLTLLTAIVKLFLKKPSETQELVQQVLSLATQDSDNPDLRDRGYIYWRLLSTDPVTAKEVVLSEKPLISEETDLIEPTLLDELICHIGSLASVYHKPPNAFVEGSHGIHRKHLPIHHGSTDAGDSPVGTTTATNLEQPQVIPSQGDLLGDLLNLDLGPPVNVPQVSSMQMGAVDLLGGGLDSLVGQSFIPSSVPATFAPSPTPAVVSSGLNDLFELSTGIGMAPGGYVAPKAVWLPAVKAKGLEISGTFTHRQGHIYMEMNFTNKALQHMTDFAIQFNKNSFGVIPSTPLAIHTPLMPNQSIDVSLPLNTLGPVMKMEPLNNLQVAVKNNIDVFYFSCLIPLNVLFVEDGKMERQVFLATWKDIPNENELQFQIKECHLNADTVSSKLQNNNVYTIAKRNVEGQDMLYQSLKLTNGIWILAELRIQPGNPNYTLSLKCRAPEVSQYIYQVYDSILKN

With `O=C(CCCCC(=O)NC1CCCC1)NC1CCCC1` the percent of DMSO control GFP [1] was 96.8% (inactive), the GFP response vs DMSO [2] was 102% (inactive) and the percent response of DMSO control [3] was 105% (inactive). For the same compound, the GFP response vs DMSO [4] was 95.4% (inactive), the GFP response, % of DMSO [5] was 93.7% (inactive) and the double positive events [6] was 53.7%. For the same compound, the vesicle binding response [6] was 181% (inactive), the inhibition [7] was 10% (inactive) and the superoxide response (% of plate) [8] was 103% (inactive). The aptamer binding inhibition [9] was 0% (inactive), the inhibition [10] was 3.46% (inactive) and the response [11] was 3.11% (inactive). For the same compound, the binding (% of control) [12] was 102% (inactive), the efflux inhibition (fraction of control) [13] was 0.29 (inactive) and the inhibition [14] was 6% (inactive). The differentiation response [15] was -11.5% (inactive).
For `O=C(c1ccc(-c2ccccc2)c(F)c1)C1CCCN(C(=O)c2cncs2)C1` (stereo not given), the percent of DMSO control GFP [1] was 100% (inactive), the GFP response vs DMSO [2] was 103% (inactive) and the percent response of DMSO control [3] was 95.9% (inactive). The GFP response vs DMSO [4] was 108% (inactive), the GFP response, % of DMSO [5] was 91.8% (inactive) and the double positive events [6] was 49.8%. For the same compound, the vesicle binding response [6] was 157% (inactive), the inhibition [7] was 11.9% (inactive) and the superoxide response (% of plate) [8] was 132% (inactive). For the same compound, the aptamer binding inhibition [9] was 7% (inactive), the inhibition [10] was -11% (inactive) and the response [11] was 13.7% (inactive). The binding (% of control) [12] was 101% (inactive), the efflux inhibition (fraction of control) [13] was -0.47 (inactive) and the inhibition [14] was 9% (inactive). For the same compound, the differentiation response [15] was -14.7% (inactive).
In the case of `O=C(CCCN1CC=C(n2c(=O)[nH]c3ccccc32)CC1)c1ccc(F)cc1`, the percent of DMSO control GFP [1] is reported as 98.1% (inactive), the GFP response vs DMSO [2] is reported as 95.9% (inactive) and the percent response of DMSO control [3] is reported as 106% (inactive). The GFP response vs DMSO [4] was 93.3% (inactive), the GFP response, % of DMSO [5] was 97.2% (inactive) and the double positive events [6] was 63%. The vesicle binding response [6] was 237% (inactive), the inhibition [7] was 5.36% (inactive) and the superoxide response (% of plate) [8] was 97.2% (inactive). The aptamer binding inhibition [9] was -3% (inactive), the inhibition [10] was -14.3% (inactive) and the response [11] was -6.07% (inactive). The binding (% of control) [12] was 104% (inactive), the efflux inhibition (fraction of control) [13] was -0.05 (inactive) and the inhibition [14] was 6% (inactive). For the same compound, the differentiation response [15] was -19.6% (inactive).
With `CC(C)(C)c1csc(N/N=C/c2cccnc2)n1` the percent of DMSO control GFP [1] was 99% (inactive), the GFP response vs DMSO [2] was 106% (inactive) and the percent response of DMSO control [3] was 95.9% (inactive). The GFP response vs DMSO [4] was 107% (inactive), the GFP response, % of DMSO [5] was 87.4% (inactive) and the double positive events [6] was 53.8%. The vesicle binding response [6] was 163% (inactive), the inhibition [7] was 17.5% (inactive) and the superoxide response (% of plate) [8] was 96% (inactive). The aptamer binding inhibition [9] was 5% (inactive), the inhibition [10] was 5.38% (inactive) and the response [11] was 1.92% (inactive). For the same compound, the binding (% of control) [12] was 99.3% (inactive), the efflux inhibition (fraction of control) [13] was -0.12 (inactive) and the inhibition [14] was 7% (inactive). For the same compound, the differentiation response [15] was 4.64% (inactive).
In the case of `O=C(O)CCCCCCCC(=O)O`, the percent of DMSO control GFP [1] is reported as 100% (inactive), the GFP response vs DMSO [2] is reported as 99.9% (inactive) and the percent response of DMSO control [3] is reported as 90% (inactive). For the same compound, the GFP response vs DMSO [4] was 117% (inactive), the GFP response, % of DMSO [5] was 97.5% (inactive) and the double positive events [6] was 58.5%. For the same compound, the vesicle binding response [6] was 171% (inactive), the inhibition [7] was -6.77% (inactive) and the superoxide response (% of plate) [8] was 101% (inactive). For the same compound, the aptamer binding inhibition [9] was 4% (inactive), the inhibition [10] was 12.5% (inactive) and the response [11] was 0.2% (inactive). The binding (% of control) [12] was 99% (inactive), the efflux inhibition (fraction of control) [13] was 0.14 (inactive) and the inhibition [14] was -18% (inactive). The differentiation response [15] was 24% (inactive).
